Measurements taken from paper PMC12136788.
Numbering of substitutions follows the chain as printed. Over roughly 24,000 sequences, “enrichment r” has its median near 0.99; the highest 2% begin near 3.7. The list comes from a sample in which the highest values are over-represented; it also holds similar and randomly drawn sequences.

B1: chr14:23562722:23562723:-_ENSG00000100813_ENST00000605057|hu_mus|FALSE|FALSE (ssRNA)
RNA: GGGAGUUCUACAGUCCGACGAUCUGGCUCAUUUCCUCCCCGAUCUGUGAAUUUGGCUGGAAUGCAGCAUGGGGUGUUGAGUGUUUUUGUAAAUUUUCUAGCAUUAGAGCCCCUUUGAGCCGCUUGACCAGGGCACUCUUCUGCCAACAGAGGAUUGAGCAUCA
B2: 107524198_107526941_663_CDS_ENSMUSG00000028613_ENSMUST00000106731|mouse|control|control (ssRNA)
RNA: GGGAGUUCUACAGUCCGACGAUCGGGAUGAGGCGCGAGUAGUCCCGCUUCACCAGGUCUAUCCUCCGCACCUCGUGUCGGUUCGUGAAGAUCAGAGAUGGGCUCUUGCCGGCUACAGCUUUGCAGUUCUUGGUCAGUGUAUCCCAACAGAGGAUUGAGCAUCA
B3: chr11:72497679:72497680:+_ENSMUSG00000020794_ENSMUST00000021148|mus_mus|motif|central (ssRNA)
RNA: GGGAGUUCUACAGUCCGACGAUCUAUUGCUACAUCCAAUCCAAGAGAUGGGUGAAUCAUAGUACAAAAAGGACAAAGCACCGGGUGAUGACCCCUCCUCUGAAGUCAUCGUGAAAAACUCAAGUAAUUUACUAGUAUUUCAGUCAACAGAGGAUUGAGCAUCA
B4: chr10:35314101:35314102:-_ENSG00000108094_ENST00000537177|hu_mus|motif|central (ssRNA)
RNA: GGGAGUUCUACAGUCCGACGAUCUUCACCUGUACAGAGAUAAUGCAACCAUGUCAGCUUCCGUCCACUGAAAUGCUGGCGGUAAAACAAUUCAAACAUCUGUACACUUUUCUCUAGCUCUUGGGGAAUUGCAAAUGUAGAUGACAACAGAGGAUUGAGCAUCA
B5: chrX:153994619:153994620:+_ENSG00000130826_ENST00000369550|hu_mus|FALSE|FALSE (ssRNA)
RNA: GGGAGUUCUACAGUCCGACGAUCUCCAACAUACUCUUUGCCUGCACUCUGUUGUGAUUUCACCAAACGAGUGGCUCGUUCAAUGCACACAAUUAAACAACCAGUCACUUUGGGAUCUAGUGUGCCACUGUGGCCAGUCUUCUCCAACAGAGGAUUGAGCAUCA
B6: chr2:203071915:203071916:-_ENSG00000116030_ENST00000392246|hu_hu|motif|central (ssRNA)
RNA: GGGAGUUCUACAGUCCGACGAUCCAAAGAGAUGGGGUGCCAGUUUUCAAUUCCGUUUUGAACACCACAUUACAAAAGAACGGUUUUUAAAAAUAAAAAAGGAUUGAGGGAAAAGAAAAAAAAUAAAAAGAAUAUCUAAACUGUCAACAGAGGAUUGAGCAUCA
B7: chr2:203071915:203071916:-_ENSG00000116030_ENST00000392246|hu_hu|FALSE|FALSE (ssRNA)
RNA: B6 RNA with G81U, G82A
B8: chr2:203071830:203071831:-_ENSG00000116030_ENST00000392246|hu_hu|FALSE|FALSE (ssRNA)
RNA: GGGAGUUCUACAGUCCGACGAUCAGGGGACUGAGGCUUGAUCACCAAAAAUCAGCACAAUGAAAACAAACAAUAAUGAAUAAUGAGCACUAGAAUUCAAAUUACCAGAUGUUUCAAAGAGAUGGGGUGCCAGUUUUCAAUUCCCAACAGAGGAUUGAGCAUCA
B9: chr5:180275300:180275301:-_ENSG00000196670_ENST00000512132|hu_hu|FALSE|FALSE (ssRNA)
RNA: GGGAGUUCUACAGUCCGACGAUCUCAUCAUCACUGCCCCCUCCCAAACCAAUUACAUCAAGUUUAUACUUAAAGACCACUAAUAUUAAAUAAAUUUAUAUUCCCUGAAACCUAUCCUCCCUGAAUUUGCCUGUUGGAGGCCCUCAACAGAGGAUUGAGCAUCA
B10: chr10:22825647:22825648:-_ENSG00000150867_ENST00000376573|hu_hu|FALSE|FALSE (ssRNA)
RNA: GGGAGUUCUACAGUCCGACGAUCUCAUCAUUAUUAUCUUCAUUAUUCUGAAUACUGUCUCACAUCUUUCAACUCCAAAAAAAAAAAAAAAAAAAAAAAACUGAUCCACAGUUUGUUGUGUGAUGCCAACACGGUGCCUGACAUCAACAGAGGAUUGAGCAUCA
B11: chr18:43482294:43482295:-_ENSMUSG00000024501_ENSMUST00000121805|mus_mus|FALSE|FALSE (ssRNA)
RNA: GGGAGUUCUACAGUCCGACGAUCUGACAGAGUUUUGCCUAGCAUUUGAGAGGCCCUGGACUCAAUUGUCCAGCUCUACAAAAUGAAAUAAACAGAAAUUCCCCACCUCAAAAAAAAAAAACAACAACAACAACAACAAAAAACCAACAGAGGAUUGAGCAUCA
B12: chr9:88635815:88635816:+_ENSG00000135040_ENST00000361671|hu_hu|FALSE|FALSE (ssRNA)
RNA: GGGAGUUCUACAGUCCGACGAUCUCCUCCUGCCAAUAACUUCAUAACCACAAAGUUGGGUUUGGCAACCUUUAAAAUUCUAUUAACCUCAUGGUCCGGGUUAGGAAUAUUUUCCAAUAUCAUUUUUGCCUGUUGAAAGUGCUUCAACAGAGGAUUGAGCAUCA
B13: chr19:60013232:60013233:-_ENSMUSG00000040022_ENSMUST00000171986|mus_hu|FALSE|FALSE (ssRNA)
RNA: GGGAGUUCUACAGUCCGACGAUCCUUAUCUUUUAACUUUGCAAAAGGAGAUCUGGUUUUGUCCUUCAUUGAUAAGUCAAACAUACUUGCGGUCAUAUUGUUCCUCAUAAACUGAAUAUUGACCUUUAUCUCACCCCUGUUUUUCAACAGAGGAUUGAGCAUCA
B14: chr7:17500836:17500837:-_ENSMUSG00000019370_ENSMUST00000019514|mus_mus|FALSE|FALSE (ssRNA)
RNA: GGGAGUUCUACAGUCCGACGAUCUGAACUGAACACAAUAUUGCCCGGUUUGUUUGUUUGUUUAAAAAAAAAAAAAAAAAAGGAAAAACAAAAAACCAAAAUAAAACCCCGAAACAUUCCGCAAAGUCCACAGCCUCACGCCUACAACAGAGGAUUGAGCAUCA
B15: chr6:74304526:74304527:-_ENSG00000119899_ENST00000355773|hu_hu|motif|central (ssRNA)
RNA: GGGAGUUCUACAGUCCGACGAUCUAAUUAAGCAAAGGUAUCAGGAGGUCUGUUUCAGCUCAUUCCCUUUAGUAUGGCCCGGAAAAAUCAACAGAACUGUCCUACUUCAUGUUGCCCGACUAGCAGGCAGGUAUGUGAACCUAACAACAGAGGAUUGAGCAUCA
B16: 6859137_6859426_438_3pUTR_ENSG00000089693_ENST00000435120|human|control|control (ssRNA)
RNA: GGGAGUUCUACAGUCCGACGAUCGUCUGAAUCCCGAACAGUCCUCCGUGUCUCCCGGAUCCCGCCUGGUGCCGAGCGCAUCUCUGAUGUCUCUUGGUAGACCUUGGGGGCACCAUCACCCGUAUUGGAGUAGGAGAUGACAGUCAACAGAGGAUUGAGCAUCA
B17: chr18:35731670:35731671:+_ENSMUSG00000037236_ENSMUST00000166793|perfect_dup|motif|central (ssRNA)
RNA: GGGAGUUCUACAGUCCGACGAUCUGACCCUGUGAAUCCCUACCGAGAGAUGACUGCUGGAAUGACUUGGACAUUGUAGAACGGUCUCUUGUCUAUUUUAUAGAUCAAAAAAAAAAAAAAAAGUUUUAAAAGAUGGCCAAAAAGCAACAGAGGAUUGAGCAUCA
B18: chr1:39494564:39494565:+_ENSG00000168653_ENST00000372967|hu_hu|hu_hu_hu_mus_True|28_78 (ssRNA)
RNA: GGGAGUUCUACAGUCCGACGAUCAUGCAUUCGCCUCAUCGUUUUGUACCGAAGCAAACACUCUACGAAGUCAUCGAACUCUAUCUUGCACUCCUUUUUCGCCCGGGUAUAACCGAUCCCGUGUGCACACUCUAUCCACUCUUUCAACAGAGGAUUGAGCAUCA
B19: chr7:44244176:44244177:+_ENSG00000106636_ENST00000223369|hu_mus|hu_hu_hu_mus_False|48_48 (ssRNA)
RNA: GGGAGUUCUACAGUCCGACGAUCACUGUCGCUCCGGACGUAGACAUGGCAAAGAUACUCUUGUUCUUUGACAGAAGCUCUGCUGCCUUUCGAUGAGCGUUCCACAAUCAGUUGACUUGUAAAGGUCAUGAAUUCCUGCACACUCAACAGAGGAUUGAGCAUCA
B20: chr2:157388114:157388115:+_ENSMUSG00000067786_ENSMUST00000109526|mus_mus|motif|central (ssRNA)
RNA: GGGAGUUCUACAGUCCGACGAUCUUGGUGGAGGUGGUCCCUGUCUCCAGGAGCUUACAAUCUAGCUGGGGAGACACGGCGGAUGCACACUUAAACCAGUACAAUUAGCGACUACCACAAUAUUGACCACAACUGCUGCGUGAGCAACAGAGGAUUGAGCAUCA
B21: 104620154_104620274_4085_CDS_ENSMUSG00000074994_ENSMUST00000117237|mouse|control|control (ssRNA)
RNA: GGGAGUUCUACAGUCCGACGAUCACCUCCACUUUCAAUAUUUUCCUCAUCUGUAAAACCUUCUAUUGCAACUGUGUCCUGUCCUUUUGCCAACUGGUCUGAAGGAAGACUAUCAAGUUCGAUGGCUGUGGGGGAUUCUGUGGACAACAGAGGAUUGAGCAUCA
B22: 13689013_13692640_988_3pUTR_ENSMUSG00000022684_ENSMUST00000023365|mouse|control|control (ssRNA)
RNA: GGGAGUUCUACAGUCCGACGAUCCACUCCCAGGGCUCUCACACGCUCCAGCUCCGUGAGGAUGACCCUUCUGUGGCUACUGUUCUCUAUGGUAUAAGGUGCCCUGGAAAACUCUUCUUCUGUCAAAGUUAAAAGCAACCUUCCCAACAGAGGAUUGAGCAUCA
B23: chr2:120842339:120842340:+_ENSMUSG00000023572_ENSMUST00000060455|mus_mus|FALSE|FALSE (ssRNA)
RNA: GGGAGUUCUACAGUCCGACGAUCCUUAAGGACAGAGGCUGCCUUUCUAUCGAGCAAACACCCUGUCAAAGCUCCACUUCUAAAAGCAGACGUUAAAAAAACUUAAAAAAUAAAUAGGUAAAGCAGACACUGGAUCGUGGGUGUCAACAGAGGAUUGAGCAUCA
B24: chr2:120842339:120842340:+_ENSMUSG00000023572_ENSMUST00000060455|mus_mus|motif|central (ssRNA)
RNA: B23 RNA with U80G, A81G
B25: chr1:185089287:185089288:-_ENSG00000121486_ENST00000367506|hu_hu|FALSE|FALSE (ssRNA)
RNA: GGGAGUUCUACAGUCCGACGAUCUGACUGGACAUGGCUUUCUGACUGUCCUCCAGUGUAGGUGGGGGUGCUGUACUUUAAAAGGAUAGAUUUAAACUGCAUCAGAGGUGCAUCUGUGCGUACACCCAUUGGGUCAAAAUGAGUCAACAGAGGAUUGAGCAUCA
B26: 158551514_158564203_814_3pUTR_ENSG00000122335_ENST00000367104|human|control|control (ssRNA)
RNA: GGGAGUUCUACAGUCCGACGAUCCACCCUUCUGAGCAGCUAGACUCUGACUGCUUUCACUAAGAGCCAAAGAUGUAAAAUACUGGAUACACUCAUCUAGCUCUGUUUGAGGUAAGGAAGCCAGCAACUGUCUGAGCUCUUCUUCAACAGAGGAUUGAGCAUCA

What follows are binders tested against T1, UNK ZnF1-3 (human, UniProt Q9C0B0 31-174) (assay: nsRBNS (natural sequence RNA bind-n-seq); RBNS binding buffer (assumed for nsRBNS): 25 mM Tris pH 7.5, 150 mM KCl, 3 mM MgCl2, 0.01% Triton X-100, 500 ug/ml BSA, 20 U/ml SUPERase-In, 4 C; UNK is unkempt and MSI1 is Musashi-1; names of the RNAs are library labels; protein concentration not given here; high values mean tight binding).
T1 sequence: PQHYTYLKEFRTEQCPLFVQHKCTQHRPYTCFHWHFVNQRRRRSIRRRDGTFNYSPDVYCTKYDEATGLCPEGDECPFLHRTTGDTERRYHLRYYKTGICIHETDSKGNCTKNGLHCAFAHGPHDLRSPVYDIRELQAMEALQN

First: B1
Second: B2
The binding signal of the first is higher: 0.906 enrichment R for the first, 0.464 enrichment R for the second.

Going from B3 to B4, the binding signal falls from 0.978 enrichment R to 0.886 enrichment R.

Going from B5 to B6, the binding signal rises from 0.751 enrichment R to 20.1 enrichment R.

Going from B7 to B8, the binding signal falls from 32.1 enrichment R to 3.55 enrichment R.

Compared with B9, B10 is higher in binding signal: 3.55 enrichment R for the first, 5.07 enrichment R for the second.

Compared with B11, B12 is lower in binding signal: 3.06 enrichment R for the first, 1.04 enrichment R for the second.

Compared with B13, B14 is higher in binding signal: 0.548 enrichment R for the first, 6.58 enrichment R for the second.

Going from B15 to B16, the binding signal falls from 0.917 enrichment R to 0.67 enrichment R.

Compared with B17, B18 is lower in binding signal: 3.64 enrichment R for the first, 0.645 enrichment R for the second.

First: B19
Second: B20
The binding signal of the first is lower: 0.634 enrichment R for the first, 1.28 enrichment R for the second.

Going from B21 to B22, the binding signal falls from 0.848 enrichment R to 0.702 enrichment R.

First: B23
Second: B24
The binding signal of the first is higher: 5.28 enrichment R for the first, 3.71 enrichment R for the second.

Compared with B25, B26 is lower in binding signal: 0.951 enrichment R for the first, 0.91 enrichment R for the second.
